We go through 40 compounds from PubChem BioAssay (Tox21).

Where “and” joins values, the source holds several entries; their conditions need not be identical. Equal values may be shown once. Results filed as inconclusive are left out. Entries that show only a call come without a potency. More than one record can exist for a structure, and the calls need not agree. Calls of active or inactive are those of the source. Calls come from the whole dose curve; as a rule, active = well fitted inhibition curve with a large enough effect in the repeat runs; inconclusive = weak or mixed curves; inactive = no such curve, though single readings can be large or run the other way.
Potency is the fitted concentration of half-maximal effect.

Sequence of Cytochrome P450 3A4 (Homo sapiens) (P08684 whole entry, looked up): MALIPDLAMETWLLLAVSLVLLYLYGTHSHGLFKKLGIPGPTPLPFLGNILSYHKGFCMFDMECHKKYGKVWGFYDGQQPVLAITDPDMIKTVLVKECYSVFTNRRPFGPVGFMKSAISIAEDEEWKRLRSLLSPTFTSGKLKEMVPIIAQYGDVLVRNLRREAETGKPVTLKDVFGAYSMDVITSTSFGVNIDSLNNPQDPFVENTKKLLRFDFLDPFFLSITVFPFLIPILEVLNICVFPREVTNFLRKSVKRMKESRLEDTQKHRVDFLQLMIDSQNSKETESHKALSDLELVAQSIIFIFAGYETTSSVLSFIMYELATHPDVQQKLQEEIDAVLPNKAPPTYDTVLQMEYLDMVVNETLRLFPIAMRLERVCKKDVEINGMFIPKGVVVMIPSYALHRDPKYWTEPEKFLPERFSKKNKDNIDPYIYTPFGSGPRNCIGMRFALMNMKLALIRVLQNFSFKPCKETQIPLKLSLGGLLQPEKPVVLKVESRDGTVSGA

The target of this assay is Cytochrome P450 3A4 (Homo sapiens) (UniProt P08684). The experiment in a line: Cytochrome P450 Family 3 Subfamily A Member 4 (CYP3A4) small molecule antagonists: luciferase reporter qHTS assay (AID 1671201). Note: nearly all actives have a fitted effect of over 50% in size. The conditions noted are these: P450-Glo CYP3A4 enzyme, luciferin luminescence, 1 h; series mostly up to 115 µM. From the text:
National Center for Advancing Translational Sciences [NCATS]
U.S. Environmental Protection Agency [EPA]
National Institutes of Environmental Health Sciences [NIEHS]
National Toxicology Program [NTP]
U.S. Food and Drug Administration [FDA]
Cytochrome P450 (CYP) enzymes are membrane-bound hemeproteins that play a key role in metabolism of drugs and xenobiotics. Evaluation of the effect of chemicals on CYP isozymes is useful to minimize the adverse drug reactions and toxicities in drug development process. Tox21 chemicals were tested for their effect on CYP enzyme activities by using P450-Glo (TM) screening systems (Promega Corporation, Madison, WI). These systems provide a luminescent method containing proluciferin substrates and are converted to luciferin products by CYP isozymes. The luciferin products formed are detected with a luciferin detection reagent, and the amount of light produced is proportional to CYP activity. P450-Glo (TM) CYP3A4 screening system (Catalog. No. V9910) was used to detect the compounds that interfere in CYP3A4 activity. The positive control compound used for CYP3A4 assay is ketoconazole (Sigma-Aldrich, St. Louis, MO).
Tox21 Assay Protocol Summary:
Two ul of enzyme-substrate mix was dispensed into medium binding white/solid 1536-well plates (Greiner Bio-One North America Inc., Monroe, NC) using a BioRaptr Flying Reagent Dispenser (FRD, Beckman Coulter, Brea, CA). Compounds dissolved in DMSO and positive control (ketoconazole) were transferred to the assay plates at 23 nl using a Pintool station (Wako, San Diego, CA). The assay plates were incubated at room temperature for 10 min. Then 2 ul of NADPH regeneration solution was added to each well of the assay plates using an FRD and incubated at room temperature for 1 h. The reaction was stopped by adding 4 ul of detection reagent using an FRD and after 20 min incubation at room temperature the luminescence signal was measured using a ViewLux plate reader (Perkin Elmer, Shelton, CT). Data were expressed as relative luminescence units.
Background: In a reporter assay the amount or activity of a reporter protein is the signal.
Consider `Cc1ccc2c(n1)Oc1ccc(C(C)C(=O)OCC(=O)N(C)C)cc1C2` (stereo not given), for which the Potency entry is “inactive”.
As to `COC(=O)c1ccccc1`, the Potency entry is “inactive”.
On to `CN1C(C(=O)Nc2ccccn2)=C(O)c2ccccc2S1(=O)=O`, for which the Potency entry was “inactive”.
With `C=C(C)C1CC=C(C)CC1` (stereo not given) the entry was “inactive”; with `Nc1ccc(Nc2ccccc2)cc1`, 5.58 µM (active) and 11.3 µM (active) and 7.96 µM (active); with `CC(C)OC(=O)C(C)(C)Oc1ccc(C(=O)c2ccc(Cl)cc2)cc1`, “inactive”.
With `CCOCCOCCO` the entry was “inactive”; with `CCCCNS(=O)(=O)c1ccccc1`, “inactive”.
With `CCC(C)OC(=O)c1ccc(O)cc1` (stereo not given) the entry was “inactive”.
Take `CC(C)OC=O`: the Potency result was “inactive”.
With `c1ccc2cc(Nc3ccc(Nc4ccc5ccccc5c4)cc3)ccc2c1` the entry was “inactive”.
With `CCCCCCCCCC(=O)OC` the entry was “inactive”.
On to `Nc1ncn([C@@H]2O[C@H](CO)[C@@H](O)[C@H]2O)c(=O)n1`, for which the Potency result is “inactive”.
With `COc1c(Cl)c(Cl)c(Cl)c(Cl)c1Cl` the entry was “inactive”.
Take `CC1=CCC(C(C)(C)O)CC1` (stereo not given): the Potency entry is “inactive”.
With `CN(C)CCC=C1c2ccccc2CCc2ccccc21` the entry was “inactive”.
With `CC(C)(C)NC(=O)[C@H]1CC[C@H]2[C@@H]3CC[C@H]4NC(=O)C=C[C@]4(C)[C@H]3CC[C@]12C` the entry was “inactive”; with `c1cc(N(CC2CO2)CC2CO2)ccc1OCC1CO1` (stereo not given), “inactive”; with `CC(=O)O[C@]1(C(C)=O)CC[C@H]2[C@@H]3C=C(Cl)C4=CC(=O)[C@@H]5C[C@@H]5[C@]4(C)[C@H]3CC[C@@]21C`, “inactive”.
With `Cc1cccc(C(=O)O)c1` the entry was “inactive”; with `OC(CCl)CCl`, “inactive”.
`O=[N+]([O-])c1ccc2c(c1)Cc1ccccc1-2`: the Potency entry was “inactive”.
With `c1ccc(Nc2ccccc2)cc1` the figure was 3.17 µM (active) and inactive; with `CC(CCC(=O)O)(c1ccc(O)cc1)c1ccc(O)cc1`, “inactive”.
With `Cn1cnc([N+](=O)[O-])c1Sc1ncnc2nc[nH]c12` the entry was “inactive”.
As for `C=C(C)C(=O)OCCOC(=O)C(=C)C`, the Potency result was “inactive”.
As to `O=CCc1ccccc1`, the Potency result is “inactive”.
As to `C[Si](C)(C)O[Si](C)(C)C`, the Potency result is “inactive”.
As for `Cc1cc2nc3c(=O)[nH]c(=O)nc-3n(C[C@H](O)[C@H](O)[C@H](O)CO)c2cc1C`, the Potency result is “inactive”.
With `CCCCOCCOCCOCCO` the entry was “inactive”.
Consider `Nc1ccc(S(=O)(=O)Nc2cnc3ccccc3n2)cc1`, for which the Potency result was “inactive”.
Take `CC(C)=CCCC(C)CCO` (stereo not given): the Potency entry was “inactive and 39.9 µM (active)”.
With `Oc1ccc(O)cc1` the entry was “inactive”; with `c1ccc2sc(SSN3CCOCC3)nc2c1`, “inactive”.
`COc1ccccc1/C=C/C=O`: the Potency entry is “inactive”.
Regarding `COC(=O)Nc1nc2ccc(S(=O)c3ccccc3)cc2[nH]1` (stereo not given), the Potency entry was “inactive”.
With `O=C(c1ccccc1)c1ccccc1O` the entry was “inactive”; with `c1ccc2c(c1)c1cccc3ccc4cccc2c4c31`, “inactive”; with `CCCCCCCCCCCO`, “inactive”.
With `c1ccncc1` the entry was “inactive”.
